tim23-1 inh: tim23-1 yeast growth inhibition; actives 1.3% (n = 330,000); S. cerevisiae tim23-1 growth, BacTiter-Glo luminescence, 24 h; inhibition, % at 20 µM;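 active means growth inhibition of the mutant yeast at or above 50%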;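 further: temperature-sensitive mutant grown at 25 °C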
Mot1-301 SUMO: SUMOylation pathway inhibition by Mot1-301 growth rescue | actives 1% (n = 320,000) | S. cerevisiae Mot1-301 growth rescue, ATP luminescence, 38.5C; percent above DMSO median, 100 means doubled | AID 2716 | growth rescue, % at 18.8 µM;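 active means every valid replicate shows activation above 250% relative to neutral control wells; inactive means the rest, any valid replicate at or below 250%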
TIM10 inh: inhibits growth of TIM10 yeast strain; actives 1.4% (n = 330,000); S. cerevisiae TIM10 strain growth, BacTiter-Glo luminescence, 24 h; inhibition, % at 10 µM;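 active means inhibition of 40% or more at the single tested concentration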;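 further: wild-type TIM10 isogenic control strain grown at permissive 25 °C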
PfHsp90 yeast 2: reduces growth (ATP signal) of yeast expressing P. falciparum Hsp90 | S. cerevisiae expressing PfHsp90, BacTiter-Glo ATP, 48 h; yeast lacking PDR1 and PDR3 efflux regulators | inhibition, % at 9.4 µM | actives 0.32% (n = 310,000);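 active means every replicate shows inhibition above about 80%, whatever the replicate mean, limit read from the data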
tim10-1 inh: growth inhibitors of tim10-1 mutant yeast; actives 2.2% (n = 330,000); inhibition, % at 20 µM; S. cerevisiae tim10-1 ts strain growth, BacTiter-Glo, 24 h;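 active means inhibition of at least 40%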;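 further: mutant grown at 25 °C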
tim10-1 confirm: tim10-1 yeast growth inhibition, confirmed | shares compounds with tim10-1 inh | S. cerevisiae tim10-1 ts strain growth, BacTiter-Glo, 24 h | inhibition, % at 20 µM | actives 56% (n = 7,400);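 active means inhibition of yeast growth at or above a set limit in either of two repeat tests at 20 µM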;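 further: tim10-1 mutant grown at permissive 25 °C to find synthetic lethal compounds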
TIM10 conf: TIM10 yeast growth inhibition, confirmed; inhibition, % at 10 µM; shares compounds with TIM10 inh; S. cerevisiae tim10 strain growth, BacTiter-Glo luminescence, 24 h; actives 63% (n = 4,600); AID 463215;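 active means inhibition of yeast growth at or above a set limit in either of two replicates at 10 µM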; further: this counterscreen used the strain with wild-type TIM10
A number is an active result; . = inactive; / = no result shown. Only some compounds are listed: those with a hit (about 4.4% of all), similar ones and a draw of the others.

SMILES	tim23-1 inh	Mot1-301 SUMO	TIM10 inh	PfHsp90 yeast 2	tim10-1 inh	tim10-1 confirm	TIM10 conf
Cc1c(Cl)cnc(NC(=O)COC(=O)CNC(=O)c2ccccc2)c1Cl	.	.	.	/	.	/	/
Cc1ccc(C2Oc3ccccc3C3=C2C(c2cccs2)n2ncnc2N3)cc1 (centres undefined)	.	.	45	.	42	.	.
C/C(=N\NC(=S)NCC(C)(C)C)c1cc(F)cc(F)c1O	.	.	44	.	42	41	60
Cc1onc(-c2ccccc2Cl)c1C(=O)O/N=C(\N)c1ccccc1	.	.	55	.	49	63	45
Cc1ccc(NC2=C/C(=N\S(=O)(=O)c3cccs3)c3ccccc3C2=O)c(C)c1	.	.	60	.	74	49	.
CCOC(=O)C1CCN(C(=O)c2ccc(OCC(=O)Nc3cccc(C(F)(F)F)c3)c(OC)c2)CC1	.	.	59	.	55	66	63
N#Cc1ccc(C(=O)OCC(=O)Nc2cccnc2Cl)cc1	/	/	/	.	/	/	/
CC(C)c1ccc(NC(=S)NCc2cccs2)cc1	.	/	44.5	.	55.8	36.2	41.5
CN(Cc1ccccc1)C(=O)C1CCN(S(=O)(=O)c2cccc3nsnc23)CC1	.	.	.	.	.	/	/
N#Cc1ccc(N2Cc3ccccc3C2=NC(=O)c2cccs2)cc1	.	.	.	.	51	39	/
COc1cc(OC)cc(N(C(=O)CNC(=O)c2cccs2)C(C(=O)NCC2CCCO2)c2ccccc2)c1 (centres undefined)	.	.	.	.	.	/	/
C=C1CCC[C@]2(C)C[C@H]3OC(=O)C(CN(Cc4ccc(OC)c(OC)c4)CC(C)O)[C@H]3CC12 (some centres undefined)	.	.	44	.	43	40	46
N#Cc1ccccc1OCC(=O)NCc1ccccc1CN1CCCC1	.	.	.	.	.	/	/
COc1ccccc1/C=N\Nc1cn[nH]c(=O)c1Cl	.	/	.	.	.	/	/
CCc1ccc(-c2cn(C3CCCCC3)c(=S)[nH]2)cc1	.	.	53	.	45	46	56
COc1ccc([C@H]2CC(=O)C=C(c3ccc4c(c3)OCCO4)C2)cc1	.	.	.	.	.	/	/
COc1cc(NC(=O)c2ccc([N+](=O)[O-])o2)ccc1NC(=O)c1ccco1	.	.	47.2	.	45.6	44.9	59.9
Cc1ccc(C2C(C#N)=C(N)Oc3n[nH]c(-c4ccccc4)c32)o1 (centres undefined)	/	.	/	/	/	/	/
Cc1nnc(NC(=O)CN2CCN(Cc3ccccc3)CC2)s1	.	.	.	.	.	/	/
Cc1cc(-c2nnc(SCC(=O)Nc3c(C)cccc3C)n2N)n[nH]1	.	.	.	.	.	/	/
N#C/C(=C\c1cccc2ccccc12)c1nn(-c2ccccc2)c(N)c1C#N	.	.	.	/	.	/	/
COc1ccc(/C=C/C(=O)c2ccc3c(c2)OCCO3)cc1[N+](=O)[O-]	.	.	43.5	.	43.1	.	40.2
CCN(C(=O)COC(=O)/C(=C/c1ccccc1)n1nnnc1C)C1CCCCC1	.	.	41	.	42	38	45
O=C(Cn1c2ccc(F)cc2c2nc3n(c(=O)c21)CCS3)Nc1ccccc1F	.	.	52	/	51	44	42
Cc1nc(CN2CCN(C(=O)NC3(c4ccccc4)CC3)CC2)cs1	.	.	.	.	.	/	/
SMILES	tim23-1 inh	Mot1-301 SUMO	TIM10 inh	PfHsp90 yeast 2	tim10-1 inh	tim10-1 confirm	TIM10 conf
Cc1nn(Cc2cccc(C(=O)NC34CC5CC(CC(C5)C3)C4)c2)c(C)c1Br	.	.	.	.	43.4	.	/
COc1ccc(C)cc1N(CC(=O)NCCSCc1cccc(Cl)c1)S(C)(=O)=O	.	.	.	.	.	/	/
COc1ccc(N2CCN(C(=O)c3ccc(Br)cc3)CC2)c([N+](=O)[O-])c1	.	.	53	105	54	48	63
CCc1cc(=O)oc2cc(C)cc(OCC(=O)N[C@@H](CSCc3ccccc3)C(=O)O)c12	.	.	.	.	.	/	/
CN(CC(=O)Nc1ccc2c(c1)OCO2)S(=O)(=O)c1cccs1	.	.	.	.	.	/	/
CCn1cc(C(=O)NCCc2ccccc2)c(=O)c2cc(F)c(N3CCN(C)CC3)cc21	.	.	.	.	.	/	/
CN(c1ccccc1C(=O)N1CCN(c2ccccc2F)CC1)S(=O)(=O)c1ccccc1	.	.	.	.	.	/	/
